Experimental data reported in PubChem BioAssay (NCATS).
Records with an inconclusive call do not appear. The source made the active and inactive calls. Unless noted, calls follow the shape of the dose curve; as a rule, active = well fitted curve in either direction with a large enough effect (not every such curve was filed as active); inconclusive = small, poorly fitted or top-dose-only effect, or another doubt; inactive = flat fitted curve, though single readings scatter.

Key:
[1] = target: Lysosomal acid glucosylceramidase (Homo sapiens) (UniProt P04062); experiment: Glucocerebrosidase-p2 (AID 348; in the data active = potency below about 10 µM; also: potency is read from the fitted curve at half-maximal effect); settings: purified GBA, blue fluorogenic substrate, 40 min
Method in brief: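 Normal human glucocerebrosidase (0.2 nM) with blue fluorogenic substrate (80 uM final) in citrate/phosphate pH 5.9 with 10mM sodium taurocholate, 0.01% tween-20; 40 min RT, NaOH/glycine stop; fluorescence Ex 365/Em 440; AC50 from a titration from 0.6 nM upwards.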

[2] = AP1 Signaling Pathway (AID 357); settings: ME-180 AP-1-bla reporter, EGF-induced, beta-lactamase ratio, 5 h; at 7.69 µM (top of the series) unless noted;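 also: ME-180 reporter cells stimulated with EGF at its EC50 level; % is scaled to controls: 0 for no effect and ±100 for the full control effect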
Method in brief: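 Beta-lactamase reporter under AP-1 response element, ME-180 background. Stimulus: EC50 EGF. Compound exposure 5 h, 37 °C. Detection: CCF4, 2.5 h RT, 460/530 nm. Values: AC50 from titration.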

[3] = target: Cytochrome P450 1A2 (Homo sapiens) (UniProt P05177); experiment: p450-cyp1a2 (AID 410; calls by dose curve; also: potency is read from the fitted curve at half-maximal effect;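 as to activity change, negative = inhibition: -100% = full effect of reference inhibitor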); settings: recombinant CYP1A2, luciferin-ME demethylation, luminescence; series mostly up to 11.4 µM
Method in brief: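 Read-out is luminescence from luciferin produced by CYP1A2 demethylation of Luciferin-ME (100uM, at Km). Detection reagent stopped the 60 min NADPH-dependent reaction; signals were normalized to 57 uM furafylline.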

[4] = NFAT Signaling Pathway (AID 444); settings: Jurkat NFAT-bla M1, carbachol, beta-lactamase ratio, 5 h; at 7.69 µM (top of the series) unless noted;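 also: carbachol stimulus at about its EC50 of 1 µM final; % is scaled to controls: 0 for no effect and ±100 for the full control effect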
Method in brief: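 Read-out: CCF4 FRET ratio (460 nm/530 nm) after 1 h RT dye loading, used for %activity and AC50 from titration series. Cells: Jurkat NFAT-β-lactamase/M1 line, treated with compound plus 1 uM carbachol for 5 h, 37 °C.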

[5] = Stat Signaling Pathway (AID 446); settings: ME-180 (cervical carcinoma) SIE beta-lactamase reporter, IL-6 stimulated, 5 h; at 7.69 µM (top of the series) unless noted;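 also: ME-180 cervical cancer cells given 40 pM IL-6 alongside compound; SIE-controlled beta-lactamase reporter measured as 460/530 nm FRET emission ratio; % is scaled to controls: 0 for no effect and ±100 for the full control effect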
Method in brief: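 FRET read-out (405 nm excitation, 460/530 nm emission) of a beta-lactamase reporter under a STAT-inducible element in ME-180 cervical carcinoma cells. Cells with compound receive 40 pM IL-6 for 5 h. Values are normalised to AC90 stimulation and AC90 JAK-inhibitor controls.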

[6] = target: Glucocorticoid receptor (Homo sapiens) (UniProt P04150); experiment: GR-GFP Redistribution (AID 450;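 active = compounds whose dose series gives a full or clear partial fitted curve of increased nuclear translocation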; also: potency is read from the fitted curve at half-maximal effect); settings: U2OS GR-GFP nuclear translocation, laser cytometry, 2 h
[7] = target: Glucocorticoid receptor (Homo sapiens) (UniProt P04150); experiment: GR-EFC Redistribution (AID 451; calls by dose curve; also: potency is read from the fitted curve at half-maximal effect); settings: CHO-K1 GR-EFC translocation, beta-gal luminescence, 2 h
Method in brief: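 Translocation of GR-ED fusion to nuclear EA restores b-gal, read by luminescence after 1 h room-temperature detection. Engineered CHO-K1 biosensor cells, 1,000/well, exposed 2 h at 37 C to titrations up to 46 uM final.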

[8] = target: Mitogen-activated protein kinase 10 (Mus musculus) (UniProt Q61831); experiment: JNK3 AlphaScreen Assay (AID 530); settings: JNK3 lysate, c-Jun phosphorylation; series mostly up to 11.4 µM;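 also: kinase came from lysate of stimulated human HepG2 cells; signal reports phosphorylation of biotinylated GST-cJun 1-79 at Ser73 with 10 µM ATP; % is scaled to controls: 0 for no effect and ±100 for the full control effect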
Method in brief: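 Kinase buffer: 20 mM Tris-HCl pH 7.6, 10 mM MgCl2, 1 mM DTT, 0.1 mM Na3VO4, 0.01% Tween-20; ATP 10 uM. Substrate biotin-GST-cJun(1-79), enzyme from activated HepG2 lysates. Detection by Ser73 phospho-antibody AlphaScreen.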

[9] = target: 3',5'-cyclic-AMP phosphodiesterase 4B (Homo sapiens) (UniProt Q07343); experiment: qHTS Assay for Inhibitors of PDE-IV (AID 607; active = well fitted activation curve with a large enough effect in the main read-out, with a control signal flat, not every such curve was filed as active; also: % of control where 0% means no effect); settings: HEK293 ACTOne CNG channel cells, membrane potential fluorescence; series mostly up to 22.9 µM
Method in brief: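 Cell-based read-out of cAMP via a modified cyclic nucleotide-gated channel and membrane potential dye (535/590 nm) in HEK293 cells expressing PDE4 endogenously. Compounds tested up to 22.9 uM final; 100 uM RO 20-1724 reference.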

[10] = target: Cytochrome P450 2C9 (Homo sapiens) (UniProt P11712); experiment: qHTS Assay for Inhibitors and Substrates of Cytochrome P450 2C9 (AID 883; active = well fitted curve in the direction sought with a large enough effect; an effect the other way counts as inactive or inconclusive; also: nearly all actives have a fitted effect of over 60% in size; also: potency is read from the fitted curve at half-maximal effect); settings: recombinant CYP2C9, luciferin-H luminescence, 60 min; series mostly up to 11.4 µM
Method in brief: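 Inhibition of CYP2C9 is scored as loss of luminescence, with 57uM sulphaphenazole defining 100% inhibition. Substrate Luciferin-H is used at 100uM, equal to its KM; enzyme at 10nM in 25mM KPO4, 60 min at 37C with NADPH regeneration.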

[11] = target: Cytochrome P450 3A4 (Homo sapiens) (UniProt P08684); experiment: qHTS Assay for Inhibitors and Substrates of Cytochrome P450 3A4 (AID 884; active = well fitted curve in the direction sought with a large enough effect; an effect the other way counts as inactive or inconclusive; also: potency is read from the fitted curve at half-maximal effect; nearly all actives have a fitted effect of over 50% in size); settings: recombinant CYP3A4, Luciferin-PPXE luminescence; series mostly up to 57.1 µM
Method in brief: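 Luminescent readout of luciferin produced by CYP3A4 (20 nM) dealkylation of Luciferin-PPXE, 25 uM (its KM). NADPH-driven reaction ran 60 min at RT after 10 min compound preincubation; data scaled to 57 uM ketoconazole as 100% inhibition.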

[12] = target: Cytochrome P450 2D6 (Homo sapiens) (UniProt P10635); experiment: qHTS Assay for Inhibitors and Substrates of Cytochrome P450 2D6 (AID 891; active = well fitted curve in the direction sought with a large enough effect; an effect the other way counts as inactive or inconclusive; also: nearly all actives have a fitted effect of over 60% in size; also: potency is read from the fitted curve at half-maximal effect); settings: recombinant CYP2D6, luciferin-ME EGE luminescence; series mostly up to 11.4 µM
Method in brief: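 Luminescent read-out of luciferin formed by 5 nM human CYP2D6 demethylating 30 uM Luciferin-ME EGE (Km level) over 60 min at room temperature after NADPH regeneration addition. Data normalized to full inhibition by 1.43 uM quinidine.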

[13] = target: Cytochrome P450 2C19 (Homo sapiens) (UniProt P33261); experiment: qHTS Assay for Inhibitors and Substrates of Cytochrome P450 2C19 (AID 899; active = well fitted curve in the direction sought with a large enough effect; an effect the other way counts as inactive or inconclusive; also: nearly all actives have a fitted effect of over 60% in size; also: potency is read from the fitted curve at half-maximal effect); settings: recombinant CYP2C19, luciferin-H EGE luminescence; series mostly up to 11.4 µM
Method in brief: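 5nM enzyme + 10uM Luciferin-H EGE (=KM), 50mM KPO4; cpd pin-transferred, 10 min 37C; NADPH regen, 60 min 37C; stopped w/ luciferin detection reagent, 20 min; luminescence. Normalized to 57uM ketoconazole (AC100).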

[14] = target: Cytochrome P450 3A4 (Homo sapiens) (UniProt P08684); experiment: qHTS Assay for Activators of Cytochrome P450 3A4 (AID 885; active = well fitted curve in the direction sought with a large enough effect; an effect the other way counts as inactive or inconclusive; also: nearly all actives have a fitted effect of over 65% in size); settings: recombinant CYP3A4, Luciferin-PPXE luminescence, 60 min; series mostly up to 11.4 µM
Method in brief: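 Luminescent readout of luciferin formed from 25 uM Luciferin-PPXE (KM level) by 20 nM CYP3A4 in 200 mM KPO4, with 60 min NADPH-driven reaction at room temperature after 10 min compound exposure. Ketoconazole (57 uM) defined 100% inhibition.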

Sequence of Lysosomal acid glucosylceramidase (Homo sapiens) (P04062 whole entry, looked up): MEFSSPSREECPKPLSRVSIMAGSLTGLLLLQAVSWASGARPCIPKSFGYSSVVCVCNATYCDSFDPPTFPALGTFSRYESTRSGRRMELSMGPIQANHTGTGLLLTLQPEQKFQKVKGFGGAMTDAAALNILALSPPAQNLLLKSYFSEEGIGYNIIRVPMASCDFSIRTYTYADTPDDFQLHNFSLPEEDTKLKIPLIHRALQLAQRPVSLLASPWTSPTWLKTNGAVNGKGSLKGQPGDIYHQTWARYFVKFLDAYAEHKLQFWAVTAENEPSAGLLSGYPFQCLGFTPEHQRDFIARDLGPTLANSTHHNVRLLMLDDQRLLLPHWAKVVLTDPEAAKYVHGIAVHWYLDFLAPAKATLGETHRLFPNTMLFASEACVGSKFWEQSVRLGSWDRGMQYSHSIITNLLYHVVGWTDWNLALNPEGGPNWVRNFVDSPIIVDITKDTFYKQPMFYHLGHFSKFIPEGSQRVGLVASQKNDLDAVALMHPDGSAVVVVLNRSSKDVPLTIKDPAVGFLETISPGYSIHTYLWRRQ
Sequence of Cytochrome P450 1A2 (Homo sapiens) (P05177 whole entry, looked up): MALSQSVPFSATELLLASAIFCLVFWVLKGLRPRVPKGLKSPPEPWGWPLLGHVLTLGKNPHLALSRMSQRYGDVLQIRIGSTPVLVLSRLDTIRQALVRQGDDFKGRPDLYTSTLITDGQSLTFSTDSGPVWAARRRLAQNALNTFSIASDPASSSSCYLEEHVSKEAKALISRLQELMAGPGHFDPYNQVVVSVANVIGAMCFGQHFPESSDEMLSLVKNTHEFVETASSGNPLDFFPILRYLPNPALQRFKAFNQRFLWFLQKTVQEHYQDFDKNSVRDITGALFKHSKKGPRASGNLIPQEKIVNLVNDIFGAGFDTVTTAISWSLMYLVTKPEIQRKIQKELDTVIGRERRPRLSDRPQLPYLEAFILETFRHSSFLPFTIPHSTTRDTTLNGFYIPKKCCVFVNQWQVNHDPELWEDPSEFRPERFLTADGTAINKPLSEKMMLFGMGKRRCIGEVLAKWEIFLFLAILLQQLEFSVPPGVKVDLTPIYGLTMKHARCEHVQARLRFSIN
Sequence of 3',5'-cyclic-AMP phosphodiesterase 4B (Homo sapiens) (Q07343 whole entry, looked up): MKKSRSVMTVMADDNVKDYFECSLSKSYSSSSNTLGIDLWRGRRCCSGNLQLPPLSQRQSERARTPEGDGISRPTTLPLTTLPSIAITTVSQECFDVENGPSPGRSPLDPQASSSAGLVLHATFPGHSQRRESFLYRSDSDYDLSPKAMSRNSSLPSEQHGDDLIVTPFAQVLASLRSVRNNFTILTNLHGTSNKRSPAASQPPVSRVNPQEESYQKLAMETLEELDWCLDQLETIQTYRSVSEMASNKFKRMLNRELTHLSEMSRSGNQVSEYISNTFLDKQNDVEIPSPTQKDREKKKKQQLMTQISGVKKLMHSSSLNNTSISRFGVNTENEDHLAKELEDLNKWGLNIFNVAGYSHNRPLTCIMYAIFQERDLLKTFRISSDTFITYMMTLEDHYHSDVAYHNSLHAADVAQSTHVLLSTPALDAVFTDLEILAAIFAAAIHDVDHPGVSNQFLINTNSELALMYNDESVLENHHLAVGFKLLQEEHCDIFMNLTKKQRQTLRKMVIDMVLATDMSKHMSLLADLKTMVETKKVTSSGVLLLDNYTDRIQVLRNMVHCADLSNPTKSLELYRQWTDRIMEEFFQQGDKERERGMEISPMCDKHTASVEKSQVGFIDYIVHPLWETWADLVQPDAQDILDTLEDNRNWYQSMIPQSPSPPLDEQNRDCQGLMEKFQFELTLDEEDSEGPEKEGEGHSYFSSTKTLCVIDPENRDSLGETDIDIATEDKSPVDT
Sequence of Glucocorticoid receptor (Homo sapiens) (P04150 whole entry, looked up, the tested form may be a part): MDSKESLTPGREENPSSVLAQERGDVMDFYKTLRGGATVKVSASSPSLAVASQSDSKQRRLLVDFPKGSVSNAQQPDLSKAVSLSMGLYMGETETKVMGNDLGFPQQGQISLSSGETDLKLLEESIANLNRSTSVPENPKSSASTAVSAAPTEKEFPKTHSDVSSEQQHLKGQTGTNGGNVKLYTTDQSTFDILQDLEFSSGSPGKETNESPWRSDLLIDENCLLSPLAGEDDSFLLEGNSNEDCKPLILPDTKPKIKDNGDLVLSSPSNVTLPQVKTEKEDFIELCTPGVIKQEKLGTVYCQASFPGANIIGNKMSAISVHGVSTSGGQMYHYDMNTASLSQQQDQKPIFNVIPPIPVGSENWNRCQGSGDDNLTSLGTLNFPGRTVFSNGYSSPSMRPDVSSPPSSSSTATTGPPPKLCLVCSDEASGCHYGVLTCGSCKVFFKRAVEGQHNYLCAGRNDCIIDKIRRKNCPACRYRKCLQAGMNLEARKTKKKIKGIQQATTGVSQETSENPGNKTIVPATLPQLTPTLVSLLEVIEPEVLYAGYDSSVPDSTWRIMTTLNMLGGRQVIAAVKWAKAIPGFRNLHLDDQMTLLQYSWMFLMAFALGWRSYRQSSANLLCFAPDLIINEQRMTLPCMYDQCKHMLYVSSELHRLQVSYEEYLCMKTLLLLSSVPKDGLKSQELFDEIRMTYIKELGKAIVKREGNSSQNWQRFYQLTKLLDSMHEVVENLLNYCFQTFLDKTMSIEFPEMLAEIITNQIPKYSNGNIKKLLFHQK
Sequence of Cytochrome P450 2D6 (Homo sapiens) (P10635 whole entry, looked up): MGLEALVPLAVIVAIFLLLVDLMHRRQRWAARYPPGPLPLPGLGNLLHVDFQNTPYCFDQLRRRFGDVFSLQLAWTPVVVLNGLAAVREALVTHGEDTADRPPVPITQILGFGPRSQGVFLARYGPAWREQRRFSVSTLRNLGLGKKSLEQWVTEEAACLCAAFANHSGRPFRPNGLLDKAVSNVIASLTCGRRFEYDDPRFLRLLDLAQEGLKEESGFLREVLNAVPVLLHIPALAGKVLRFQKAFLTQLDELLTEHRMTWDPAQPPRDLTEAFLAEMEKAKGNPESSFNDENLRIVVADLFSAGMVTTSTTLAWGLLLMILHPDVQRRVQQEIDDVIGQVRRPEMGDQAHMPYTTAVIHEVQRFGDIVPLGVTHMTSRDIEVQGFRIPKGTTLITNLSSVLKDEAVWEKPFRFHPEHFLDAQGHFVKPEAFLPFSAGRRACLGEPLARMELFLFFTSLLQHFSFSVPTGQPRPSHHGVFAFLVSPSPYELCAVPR
Sequence of Cytochrome P450 2C9 (Homo sapiens) (P11712 whole entry, looked up): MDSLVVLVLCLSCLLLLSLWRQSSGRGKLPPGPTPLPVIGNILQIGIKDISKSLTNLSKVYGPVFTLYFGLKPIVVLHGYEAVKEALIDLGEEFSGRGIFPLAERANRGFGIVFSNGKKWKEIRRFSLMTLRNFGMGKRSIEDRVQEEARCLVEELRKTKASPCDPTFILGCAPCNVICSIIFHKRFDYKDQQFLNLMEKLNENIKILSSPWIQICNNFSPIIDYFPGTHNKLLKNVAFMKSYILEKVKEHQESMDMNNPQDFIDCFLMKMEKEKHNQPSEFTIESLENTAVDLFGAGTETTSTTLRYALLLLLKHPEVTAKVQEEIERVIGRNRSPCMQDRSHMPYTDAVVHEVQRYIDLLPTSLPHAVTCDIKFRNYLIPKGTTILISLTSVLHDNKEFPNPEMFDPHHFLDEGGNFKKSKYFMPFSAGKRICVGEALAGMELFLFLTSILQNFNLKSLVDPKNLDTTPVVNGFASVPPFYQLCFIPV
Sequence of Cytochrome P450 3A4 (Homo sapiens) (P08684 whole entry, looked up): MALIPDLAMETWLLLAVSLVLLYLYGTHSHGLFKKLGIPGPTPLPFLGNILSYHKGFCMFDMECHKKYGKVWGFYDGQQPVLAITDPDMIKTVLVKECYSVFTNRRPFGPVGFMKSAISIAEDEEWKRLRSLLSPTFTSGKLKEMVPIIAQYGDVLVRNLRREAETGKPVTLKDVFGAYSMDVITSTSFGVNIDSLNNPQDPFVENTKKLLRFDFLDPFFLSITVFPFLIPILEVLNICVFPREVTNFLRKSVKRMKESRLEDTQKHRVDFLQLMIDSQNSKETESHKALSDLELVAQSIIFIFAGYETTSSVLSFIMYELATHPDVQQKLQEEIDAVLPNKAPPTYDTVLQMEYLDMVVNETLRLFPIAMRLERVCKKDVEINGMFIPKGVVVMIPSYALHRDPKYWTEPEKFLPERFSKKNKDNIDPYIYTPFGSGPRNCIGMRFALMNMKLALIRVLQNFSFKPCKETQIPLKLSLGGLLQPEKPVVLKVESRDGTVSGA
Sequence of Cytochrome P450 2C19 (Homo sapiens) (P33261 whole entry, looked up): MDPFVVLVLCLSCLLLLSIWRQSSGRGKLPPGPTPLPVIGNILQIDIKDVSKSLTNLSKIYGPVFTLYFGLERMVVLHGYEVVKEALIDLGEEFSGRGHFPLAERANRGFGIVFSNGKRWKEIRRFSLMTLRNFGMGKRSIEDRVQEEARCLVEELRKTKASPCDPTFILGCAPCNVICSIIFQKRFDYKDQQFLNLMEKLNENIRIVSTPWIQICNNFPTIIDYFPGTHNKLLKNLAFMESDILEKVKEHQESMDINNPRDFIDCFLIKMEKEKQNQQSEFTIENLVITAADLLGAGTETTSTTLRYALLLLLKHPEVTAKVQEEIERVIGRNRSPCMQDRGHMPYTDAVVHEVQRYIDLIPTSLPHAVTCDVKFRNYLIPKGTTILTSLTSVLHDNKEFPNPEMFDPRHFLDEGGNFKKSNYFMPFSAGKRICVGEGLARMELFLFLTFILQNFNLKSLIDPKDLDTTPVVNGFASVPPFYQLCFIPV

CN(CC(=O)O)Cc1oc(CO)cc(=O)c1O
inactive: Potency [1] > 11.4 µM | activity change, negative = inhibition [2] 6.02% | Potency [3] | activity change, negative = inhibition [4] 10% | activity, negative = inhibition [5] 5.1% | Potency [6] > 46 µM | Potency [7] > 9.22 µM | Potency [8] | Potency [9]

S=C(S)NCCCn1ccnc1
inactive: Potency [1] > 11.4 µM | activity change, negative = inhibition [2] 7.59% | activity change, negative = inhibition [4] -2.39% | activity, negative = inhibition [5] 6.25% | Potency [6] > 46 µM | Potency [7] > 9.22 µM | Potency [8] | Potency [9]
active: Potency [3] 3.16 µM | Potency [10] 2 µM | Potency [11] 1.58 µM | Potency [12] 0.794 µM

O=C(O)c1ccc(SSc2ccc(C(=O)O)cn2)nc1
active: Potency [3] 3.16 µM | Potency [10] 1.58 µM | Potency [13] 2.51 µM
inactive: Potency [1] > 11.4 µM | activity change, negative = inhibition [2] -2.82% | activity change, negative = inhibition [4] 5.74% | activity, negative = inhibition [5] 15.8% | Potency [6] > 46 µM | Potency [7] > 9.22 µM | Potency [8] | Potency [9]

Nc1nc(N)nc(CCCCc2nc(N)nc(N)n2)n1
inactive: Potency [1] > 11.4 µM | activity change, negative = inhibition [2] 4.24% | activity change, negative = inhibition [3] 8.1% [at 2.29 µM] | activity change, negative = inhibition [4] 12.4% | activity, negative = inhibition [5] -0.633% | Potency [6] > 46 µM | Potency [7] > 9.22 µM | Potency [8] | Potency [9] | Potency [10] | Potency [12] | Potency [13]

N[C@@H](Cc1ncccn1)C(=O)O
inactive: Potency [1] > 11.4 µM | activity change, negative = inhibition [2] -0.104% | Potency [3] | activity change, negative = inhibition [4] 3.63% | activity, negative = inhibition [5] 3.82% | Potency [6] > 46 µM | Potency [7] > 9.22 µM | Potency [8] | Potency [9] | Potency [10]

CC(CCC(=O)O)(c1cc(Br)c(O)c(Br)c1)c1cc(Br)c(O)c(Br)c1
inactive: Potency [1] > 11.4 µM | activity change, negative = inhibition [2] 17.5% | activity change, negative = inhibition [3] -17.9% [at 2.29 µM] | activity change, negative = inhibition [4] 3.8% | activity, negative = inhibition [5] 0.505% | Potency [6] > 46 µM | Potency [7] > 9.22 µM | Potency [8] | Potency [9]
active: Potency [10] 3.16 µM

NNC(=O)Cc1cccnc1
inactive: Potency [1] > 11.4 µM | activity change, negative = inhibition [2] -8.16% | activity change, negative = inhibition [4] 7.3% | activity, negative = inhibition [5] 3.84% | Potency [6] > 46 µM | Potency [7] > 9.22 µM | Potency [8] | Potency [9] | Potency [10] | Potency [14]
active: Potency [3] 0.631 µM | Potency [11] 3.16 µM

O=C1CNCCCN2CCN(CCCNCC(=O)Nc3ccc(cc3)S(=O)(=O)c3ccc(cc3)NC(=O)CNCCCN3CCN(CCCNCC(=O)Nc4ccc(cc4)S(=O)(=O)c4ccc(cc4)N1)CC3)CC2
inactive: Potency [1] > 11.4 µM | activity change, negative = inhibition [2] -2.18% | Potency [3] | activity change, negative = inhibition [4] 13.1% | activity, negative = inhibition [5] -11% | Potency [6] > 46 µM | Potency [7] > 9.22 µM | Potency [8] | Potency [9] | Potency [10] | Potency [12] | Potency [13]

COc1ccc([C@@H](Nc2ncccn2)c2cc3c(cc2O)OCO3)cc1
active: Potency [10] 3.16 µM | Potency [11] 2.51 µM
inactive: Potency [1] > 11.4 µM | activity change, negative = inhibition [2] -6.22% | activity change, negative = inhibition [3] -14.3% [at 2.29 µM] | activity change, negative = inhibition [4] 17.5% | activity, negative = inhibition [5] -1.19% | Potency [6] > 46 µM | Potency [7] > 9.22 µM | Potency [8] | Potency [9] | Potency [14]

S=C1N[C@H](c2ccccc2)N[C@H](c2ccccc2)S1
active: Potency [3] 3.16 µM | Potency [10] 2 µM | Potency [12] 3.98 µM | Potency [13] 3.98 µM
inactive: Potency [1] > 11.4 µM | activity change, negative = inhibition [2] -0.71% | activity change, negative = inhibition [4] -21.2% | activity, negative = inhibition [5] -1.19% | Potency [6] > 46 µM | Potency [7] > 9.22 µM | Potency [8] | Potency [9] | Potency [14]

Oc1cccc2ccc(SSc3ccc4cccc(O)c4n3)nc12
inactive: Potency [1] > 11.4 µM | activity change, negative = inhibition [2] 1.21% | activity change, negative = inhibition [4] -22.6% | activity, negative = inhibition [5] -15.4% | Potency [6] > 46 µM | Potency [7] > 9.22 µM | Potency [8] | Potency [9] | Potency [14]
active: Potency [3] 3.16 µM | Potency [10] 1.58 µM | Potency [13] 3.16 µM

C[C@H]1C[C@@H]2[C@H]3CCC4=CC(=O)C=C[C@@]4(C)[C@]3(Cl)[C@@H](Cl)C[C@]2(C)[C@]1(O)C(=O)COP(=O)(O)O
inactive: Potency [1] > 11.4 µM | activity change, negative = inhibition [2] -4.94% | Potency [3] | activity change, negative = inhibition [4] 9.07% | activity, negative = inhibition [5] 2.85% | Potency [8] | Potency [9] | Potency [10] | Potency [12] | Potency [13]
active: Potency [6] 0.0275 µM | Potency [7] 7.37 µM
